PubChem BioAssay (Tox21)
Records with an inconclusive call do not appear. Calls of active or inactive are those of the source. The call rests on the fitted dose curve; in most records, active means well fitted curve in the direction sought with a large enough effect in the repeat runs; inconclusive means weak or mixed curves; inactive means no such curve, though single readings can be large; an effect the other way counts as inactive or inconclusive.

Columns and labels:
[1] = qHTS RealTime-Glo MT Cell Viability Assay in HEK293 cells - 0 hour (AID 1224880); further: top concentration of the series differs between compounds; nearly all actives have a fitted effect of over 45% in size
Method in brief: (§1)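 Viable HEK293 cells reduce a cell-permeant prosubstrate; the product diffuses out and is consumed by NanoLuc in the medium to give light. Compounds went in after a 5 h incubation and plates were read over the treatment course.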

[2] = A CellTox Green Cytotoxicity Assay to monitor cytotoxicity in HEK293 cells - 32 hour (AID 1224881); further: nearly all actives have a fitted effect of over 40% in size
Method in brief: (§2)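 Fluorescence intensity, read at 0, 8, 16, 24, 32 and 40 h of compound treatment, reflected dye binding to DNA of dead HEK293 cells; compounds (23 nL, DMSO) were added 5 h after plating cells with reagent.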

[3] = A CellTox Green Cytotoxicity Assay to monitor cytotoxicity in HepG2 cells - 0 hour (AID 1224882); further: nearly all actives have a fitted effect of over 35% in size
Method in brief: (§3)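 Using 1536-well format, dye-containing HepG2 suspension was seeded, allowed 5 h at 37 C/5% CO2, dosed by pintool with compounds, positive and negative controls, and imaged for fluorescence across 40 h.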

[4] = A CellTox Green Cytotoxicity Assay to monitor cytotoxicity in HepG2 cells - 32 hour (AID 1224883); further: nearly all actives have a fitted effect of over 50% in size
Method in brief: as §3

[5] = A CellTox Green Cytotoxicity Assay to monitor cytotoxicity in HEK293 cells - 8 hour (AID 1224884); further: nearly all actives have a fitted effect of over 35% in size
Method in brief: as §2

[6] = qHTS RealTime-Glo MT Cell Viability Assay in HepG2 cells - 16 hour (AID 1224885); further: nearly all actives have a fitted effect of over 50% in size
Method in brief: (§4)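 Cells + NanoLuc/prosubstrate dispensed (600 cells/well) → 5 h at 37 C/5% CO2 → compounds in DMSO transferred → 40 h incubation at 37 C, luminescence read at 0, 8, 16, 24, 32, 40 h.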

[7] = qHTS RealTime-Glo MT Cell Viability Assay in HEK293 cells - 24 hour (AID 1224886); further: top concentration of the series differs between compounds; nearly all actives have a fitted effect of over 50% in size
Method in brief: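 Tox21 10K qHTS, HEK293, 600 cells/well, RealTime-Glo reagent co-dispensed with cells; 5 h preincubation, compound by pintool, 37 C, luminescence at 0–40 h.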

[8] = qHTS RealTime-Glo MT Cell Viability Assay in HEK293 cells - 8 hour (AID 1224887); further: top concentration of the series differs between compounds; nearly all actives have a fitted effect of over 50% in size
Method in brief: as §1

[9] = qHTS RealTime-Glo MT Cell Viability Assay in HepG2 cells - 0 hour (AID 1224889); further: nearly all actives have a fitted effect of over 50% in size
Method in brief: as §4

[10] = A CellTox Green Cytotoxicity Assay to monitor cytotoxicity in HEK293 cells - 16 hour (AID 1224888); further: nearly all actives have a fitted effect of over 35% in size
Method in brief: as §2

Measured: Potency

CC(C)(C)c1cc(Cc2cc(C(C)(C)C)c(O)c(C(C)(C)C)c2)cc(C(C)(C)C)c1O
not listed: [10]
inactive: all other assays above

CC(=O)Oc1ccc(C)cc1
inactive: all assays above

CCCCCCCCCCCCCCCC(=O)OC(C)C
inactive: all assays above

C[C@]12CC[C@@H]3c4ccc(O)cc4CC[C@H]3[C@@H]1C[C@@H](O)[C@@H]2O
not listed: [10]
inactive: all other assays above

C=CCCCCCCCCC(=O)O
inactive: all assays above

CSc1ccc(Cl)cc1
inactive: all assays above

C=CC[N+](C)(C)CC=C
not listed: [10]
inactive: all other assays above

CCOC(=O)c1ccc(N)cc1
inactive: all assays above

CC(=O)c1ccc(O)cc1
inactive: all assays above

O=C(O)CCCCCCCCC(=O)O
inactive: all assays above

NCCN1CCNCC1
inactive: all assays above

O=C1C(c2[nH]c3ccccc3c2O)=Nc2ccccc21
inactive: all assays above

O=S(=O)(O)c1ccccc1
inactive: all assays above

OCc1cccc(Oc2ccccc2)c1
inactive: all assays above

O=C(O)c1ccccc1C(=O)O
not listed: [10]
inactive: all other assays above

CC1(C)S[C@@H]2[C@H](NC(=O)COc3ccccc3)C(=O)N2[C@H]1C(=O)O
inactive: all assays above

CCOCC(=O)O
inactive: all assays above

CC(C)c1cccc(C(C)C)c1
inactive: all assays above

CCOCCOCCOCCO
inactive: all assays above

CC(C)(C#N)c1cc(Cn2cncn2)cc(C(C)(C)C#N)c1
inactive: all assays above

COc1ccc([N+](=O)[O-])cc1N
not listed: [10]
inactive: all other assays above

COc1ccccc1OCC(O)CO (centres undefined)
inactive: all assays above

N[C@H](Cc1c[nH]c2ccccc12)C(=O)O
not listed: [10]
inactive: all other assays above

CCCCCCC=O
inactive: all assays above

CC(=O)OC1CC(C)OC(C)O1 (centres undefined)
inactive: all assays above

CC(=O)CCC=C(C)C
inactive: all assays above
